Data as given in publication PMC12136788.
In all, about 5,800 sequences were measured (“enrichment r”: median about 0.68, highest 2% from about 11 on). These entries were drawn from the full list.

B1: chr1:23091194:23091296:-|CDS|ENSG00000169641|unk|FALSE|unique (ssRNA)
RNA: GGGAGUUCUACAGUCCGACGAUCCUCCAGAAGGACCCAAAGUAGCCUCACUGUGUCAGAGGUGCUUACCCGUCGGAAUCGGGUAGGAGACACCAUCACUGUCGCAGCCUGGAACCACUCAGCAAGCAUGGUGAGUUCCAGCCUCAACAGAGGAUUGAGCAUCA
B2: ENSG00000160209:stop:overlap|stop_codon|ENSG00000160209|stop_codon|NA|stop_codon (ssRNA)
RNA: GGGAGUUCUACAGUCCGACGAUCCCUUGACCUCCUGGGCUGAAGCAAUCUUUCUGCCUCCACCUCCCGAGUGGCUGGGACUAUAGUUGUGCACCAGCACGCCCACCUCCUGCCCAGGGUUGUUACUGGGGUGGUCACGUGGGCCAACAGAGGAUUGAGCAUCA
B3: chr1:212100457:212100572:+|CDS|ENSG00000143476|unk|FALSE|unique (ssRNA)
RNA: GGGAGUUCUACAGUCCGACGAUCAGAAGAGGCUCUGUCUCCUCCGUCUCUCCCAAGCCACCUUCAUCUUUCAAGAUGUCGAUUAGAAACUGGGUGACCCGAACACCUUCCUCAUCACCACCCAUCACUCCACCUGCUUCGGAGCAACAGAGGAUUGAGCAUCA
B4: chr20:63196482:63196583:-|3pUTR|ENSG00000149658|msi1|total|mutant (ssRNA)
RNA: GGGAGUUCUACAGUCCGACGAUCUGAUUUUUGCCCAGAUGGAUCUGCAUUUAUUUGUACUUUUUCUAUGUAUUAUAAUCCUGCCGAAGUCACUAAUAAAGGAGUAUUUUUUUUGUCAGCUUAUCAAUCAGACUGAUCUAAUGUCAACAGAGGAUUGAGCAUCA
B5: chr16:55506527:55506628:+|3pUTR|ENSG00000087245|msi1|FALSE|unique (ssRNA)
RNA: GGGAGUUCUACAGUCCGACGAUCUAUCAGUUUUAAUGCUACUACUAACAAUGAACAGUAACAAUAAUAUCCCCCUCAAUUAAUAGAGUGCUUUCUAUGUGCAAGGCACUUUUCACGUGUCACCUAUUUUAACCUUUCCAACCACAACAGAGGAUUGAGCAUCA
B6: ENSG00000107863:be:win_4351|CDS|ENSG00000107863|bound_else_gene|NA|bound_elsewhere_windowed (ssRNA)
RNA: GGGAGUUCUACAGUCCGACGAUCCACAAUGAUACUAAAGAGGAGUCCAAAAAAGAAAGUGAGACACUGGGCAGAAAACAGAAGAUCAUCAUUGCCAAAGAAAACAGCACUAGGAAAGACCCCAGCACGACAAAAGAUGAAAAGCAACAGAGGAUUGAGCAUCA
B7: chr13:42886387:42888493:-|three_prime_utr|ENSG00000133106|control|control|control (ssRNA)
RNA: GGGAGUUCUACAGUCCGACGAUCCAUAUUUAAUCUCUACUGCCAGGGAAAUGCUACAUUAUUUUUCUAAUUGGAAGUAUAAUUAGAGUGAUGUUGGUAGGGUAGAAAAAGAGGGAGUCACUUGAUGCUUUCAGGUUAAUCAGACAACAGAGGAUUGAGCAUCA
B8: chr4:143221337:143221438:+|3pUTR|ENSG00000170185|unk|FALSE|unique (ssRNA)
RNA: GGGAGUUCUACAGUCCGACGAUCUUGAAAGGUAAUAGAUUUUCCAGAAGUAAAAUCUGAUGGUUCUAAAUCAAUCAAUGUGAUAGUUCAUUUUUAACUCUUAGAAGAAUUCAGAGGAAAUUAACCCAGCUAAGUAAAAAAUCUCAACAGAGGAUUGAGCAUCA
B9: chr1:46316673:46316776:+|3pUTR|ENSG00000173660|unk|FALSE|unique (ssRNA)
RNA: GGGAGUUCUACAGUCCGACGAUCUGUUUCUUAUUUGUGUAACUGUAAGUUCACAUGAACCUCAUGGGUUUGGCUUAGGCUGGUAGCUUCUAUGUAAUUCGCAAUGAUUCCAUCUAAAUAAAAGUUCUAUGAUCUGCAAACCUGCAACAGAGGAUUGAGCAUCA
B10: chrX:53645320:53645442:-|CDS|ENSG00000086758|unk|FALSE|unique (ssRNA)
RNA: GGGAGUUCUACAGUCCGACGAUCUUAUUGGCUUCCUCUGAUAUGCAAGUGGUGCUGGCAGUCCUCAAUCUCCUAUAUGUAUUUAGCAAAAGAUCAAACUACAUCACUCGUCUGGGAUCUGACAAGAGGACCCCGCUGCUAACUCAACAGAGGAUUGAGCAUCA
B11: chrX:101412715:101412817:+|CDS|ENSG00000126945|unk|total|mutant (ssRNA)
RNA: GGGAGUUCUACAGUCCGACGAUCGGGUAUGGAGGCUAUGAUGACUAUGGUGGCUAUAAUGAUGGAUAUGGCUUUGGGUCUGACCGAUUUGGAAGAGACCUCAAUUACUGUUUUUCAGGAAUGUCUGAUCACCGAUACGGAGAUCAACAGAGGAUUGAGCAUCA
B12: chr7:100033925:100034026:+|CDS|ENSG00000106261|msi1|total|mutant (ssRNA)
RNA: GGGAGUUCUACAGUCCGACGAUCCAGAGCUCGGACCUCACCAAGCAUCAGAGAAUUCACACGGGGGAGAAACCCUAUGAAUGCCGUGAAUGUGGAAAAGCUUUCAACCGAAACUCAUACCUGAUUUUGCAUCGGAGAAUUCACCAACAGAGGAUUGAGCAUCA
B13: chr12:123761472:123761573:+|3pUTR|ENSG00000185344|unk|total|mutant (ssRNA)
RNA: GGGAGUUCUACAGUCCGACGAUCAAUAAGGCAGUUUGAACGAACAGUCUUCCCACAGUCAGGCCAUUUUUGCUGAUUUGGUUCCGAAUUUUCAGAAAUACUCCGUACACUCCACCUGUUCUUUGAUGGGAAUAUCUAAGAAGGCAACAGAGGAUUGAGCAUCA
B14: chr20:2117184:2117286:+|CDS|ENSG00000125834|unk|FALSE|unique (ssRNA)
RNA: GGGAGUUCUACAGUCCGACGAUCGCUCCUGGGGACCUACAUUAAACAGGGGACUGAGAUCGUCCCUGUUGGUGAGGCGCUGCUAGAAAACCCAAAGAUGGAGUUGCACAUCCCCCAAAAACGCAGGACUUCCAUGUCUGAGGGCAACAGAGGAUUGAGCAUCA
B15: chr6:106663037:106663138:+|CDS|ENSG00000130348|msi1|FALSE|unique (ssRNA)
RNA: GGGAGUUCUACAGUCCGACGAUCAGCACAGAAAGUGAGACGCCUCAUUGCUAAUGACUUUGUAAAUGCUUUUAACUCUGGAGUAGAUGUCUUGCUAACUCCCACCACCUUGAGUGAGGCAGUACCAUACUUGGAGUUCAUCAACAACAGAGGAUUGAGCAUCA
B16: ENSG00000070961:be:win_1|CDS|ENSG00000070961|bound_else_gene|NA|bound_elsewhere_windowed (ssRNA)
RNA: GGGAGUUCUACAGUCCGACGAUCAUGGGCGACAUGGCAAACAACUCAGUUGCUUACAGUGGUGUGAAAAACUCUUUGAAGGAAGCUAAUCAUGAUGGAGACUUUGGAAUUACGCUCGCAGAGCUGCGGGCUCUCAUGGAGCUCCAACAGAGGAUUGAGCAUCA
B17: chr3:185917260:185917361:-|3pUTR|ENSG00000136527|msi1|FALSE|unique (ssRNA)
RNA: GGGAGUUCUACAGUCCGACGAUCUGGCAAAAAGCAACAAUAAACAGUUUGAUUUUUACUUUUCUUUCUAACAUAUCAAUGCUUAGCAGAACUAUUCAGAUUGUCAGUAGUAAAUUUAAAGACAAAUGCCCGUUUUCCUCCAGUCAACAGAGGAUUGAGCAUCA
B18: chr8:17299120:17299221:-|3pUTR|ENSG00000003987|unk|total|mutant (ssRNA)
RNA: GGGAGUUCUACAGUCCGACGAUCUCCUCAUUAUUUAAAAAUGCUAAACCUUGUAUCUCACUUUUUCUCUAACACUGAUUUAACCGCUAACGAGGCCGAAGCAACAUUCAUUCUCCUGGUCUUACAUAUGAAUUUAAGUAUCAGCAACAGAGGAUUGAGCAUCA
B19: chr12:21491601:21491717:-|CDS|ENSG00000004700|unk|FALSE|unique (ssRNA)
RNA: GGGAGUUCUACAGUCCGACGAUCGCUGCCUCCCAUAGCUCUAACUGAGGAACUGGAUUCUAUAACCAGUGAGCUACAUGCAGUAGAAAUUCAAAUUCAAGAACUUACGGAAAGGCAACAAGAGCUUAUUCAGAAAAAAAAAGUCAACAGAGGAUUGAGCAUCA
B20: chr9:130903550:130903651:-|3pUTR|ENSG00000130720|msi1|total|mutant (ssRNA)
RNA: GGGAGUUCUACAGUCCGACGAUCAAAUACCCGGCAUUAUGGGGACAGAGAGCAGGGGGCAGACAGCACCCCUGGAGUCCUCCCCGCAGAUCGUGGGGAACGUCAGGUCUCUCUGAGGUCAGGUCUGAGGCCAGUAUCCUCCAGCAACAGAGGAUUGAGCAUCA
B21: chr1:113590523:113590624:+|CDS|ENSG00000081026|unk|FALSE|unique (ssRNA)
RNA: GGGAGUUCUACAGUCCGACGAUCUCAUCUGACUGGAUGAAGACUGUUCCAAGUUACAACCAAACAAAUAGCUCCAUGGACUUUAGAAAUUAUAUGAUGAGAGAUGAGACUCUGGAACCACUGCCCAAAAACUGGGAAAUGGCCCAACAGAGGAUUGAGCAUCA
B22: chr4:127885990:127886091:+|CDS|ENSG00000142731|msi1|FALSE|unique (ssRNA)
RNA: GGGAGUUCUACAGUCCGACGAUCAUUACUUAUCGGGAGACCACCCUUCGACACUGACACAGUCAAGAACACAUUAAAUAAAGUAGUAUUGGCAGAUUAUGAAAUGCCAUCUUUUUUGUCAAUAGAGGCCAAGGACCUUAUUCACAACAGAGGAUUGAGCAUCA

Target: T1, UNK ZnF1-6 (called full-length) (human, UniProt Q9C0B0 30-357)
T1 sequence: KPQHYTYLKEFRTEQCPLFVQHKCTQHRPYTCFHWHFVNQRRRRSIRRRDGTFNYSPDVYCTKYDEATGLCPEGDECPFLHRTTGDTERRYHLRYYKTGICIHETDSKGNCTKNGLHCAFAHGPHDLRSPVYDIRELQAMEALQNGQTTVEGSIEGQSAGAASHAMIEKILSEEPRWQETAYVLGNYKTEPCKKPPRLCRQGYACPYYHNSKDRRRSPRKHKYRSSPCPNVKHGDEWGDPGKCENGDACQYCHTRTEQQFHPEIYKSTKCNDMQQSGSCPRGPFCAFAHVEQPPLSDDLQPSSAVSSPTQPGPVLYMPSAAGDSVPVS
Test: nsRBNS (natural sequence RNA bind-n-seq); RBNS binding buffer (assumed for nsRBNS): 25 mM Tris pH 7.5, 150 mM KCl, 3 mM MgCl2, 0.01% Triton X-100, 500 ug/ml BSA, 20 U/ml SUPERase-In, 4 C; UNK is unkempt and MSI1 is Musashi-1; names of the RNAs are library labels; protein concentration not given here; high values mean tight binding

Binder | binding signal [enrichment R]
B1 | 0.389
B2 | 0.427
B3 | 0.772
B4 | 0.665
B5 | 0.763
B6 | 0.687
B7 | 0.481
B8 | 0.783
B9 | 0.574
B10 | 0.899
B11 | 0.671
B12 | 0.595
B13 | 0.271
B14 | 1.08
B15 | 0.484
B16 | 0.508
B17 | 0.751
B18 | 0.98
B19 | 0.594
B20 | 0.72
B21 | 1.15
B22 | 1.26
